From PubChem BioAssay (Tox21)
Results filed as inconclusive are left out. Calls of active or inactive are those of the source. Unless noted, the call rests on the fitted dose curve; in most records, active means well fitted curve in the direction sought with a large enough effect in the repeat runs; inconclusive means weak or mixed curves; inactive means no such curve, though single readings can be large; an effect the other way counts as inactive or inconclusive.

Assays:
[1] = qHTS assay for small molecule agonists of the p53 signaling pathway (AID 651631; calls by dose curve; further: nearly all actives have a fitted effect of over 15% in size)
How it was run: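 Readout was fluorescence from the LiveBLAzer FRET substrate, applied for 2 h at room temperature after 16 h compound exposure at 37 °C. Cells were the p53RE-bla HCT-116 line, with beta-lactamase driven by p53 response elements.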

[2] = qHTS assay for small molecules that induce genotoxicity in human embryonic kidney cells expressing luciferase-tagged ATAD5 (AID 651632); further: nearly all actives have a fitted effect of over 15% in size
How it was run: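 A rise in luciferase signal from ATAD5-tagged HEK293T cells marks genetic stress. Cells were exposed to compounds for 16 hr at 37C, 5% CO2, then luciferase was quantified after a 30 min room-temperature incubation with Amplite.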

[3] = qHTS assay for small molecule agonists of the p53 signaling pathway - cell viability (AID 651633; calls by dose curve; further: series mostly up to about 83 µM; nearly all actives have a fitted effect of over 30% in size)
How it was run: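 p53RE-bla cells were treated with compound for 16 hours at 37 C. Cytotoxicity was then measured as CellTiter-Glo luminescence after 30 min at room temperature.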

[4] = qHTS assay to test for compound auto fluorescence at 535 nm (green) in HepG2 cells (AID 720675)
[5] = qHTS assay to test for compound auto fluorescence at 460 nm (blue) in HEK293 cells (AID 720678)
How it was run: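 Auto fluorescence in the blue band was quantified as triamterene equivalency. HEK293 cells were seeded at 2,000/well, dosed after a 4-5 hr attachment, and kept overnight at 37C before the 405/460 nm reading.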

[6] = qHTS assay to test for compound auto fluorescence at 590 nm (red) in HEK293 cells (AID 720679)
How it was run: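 Autofluorescence equivalency to Rose Bengal sodium, 540/590nm, in HEK293 cells exposed overnight to 23 nL compound per well.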

[7] = qHTS assay to test for compound auto fluorescence at 535 nm (green) in HEK293 cells (AID 720680)
[8] = qHTS assay to test for compound auto fluorescence at 460 nm (blue) in HEK293 cell free culture (AID 720681)
How it was run: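 Compounds were added to cell-free DMEM with 10% FBS and fluorescence read directly. The blue channel used 405 nm excitation and 460 nm emission, with triamterene as the reference fluorophore.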

[9] = qHTS assay to test for compound auto fluorescence at 535 nm (green) in HEK293 cell free culture (AID 720682)
How it was run: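 Compounds were pin-transferred into cell-free DMEM with 10% FBS, and green fluorescence was read at excitation 485 nm and emission 535 nm. Intensities were expressed as fluorescein-equivalent values.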

[10] = qHTS assay to test for compound auto fluorescence at 590 nm (red) in HEK293 cell free culture (AID 720683)
How it was run: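 Cell-free wells of DMEM with 10% FBS received compound, and intrinsic fluorescence was read at excitation/emission 540/590 nm. Values expressed as equivalence to Rose Bengal sodium.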

[11] = qHTS assay to test for compound auto fluorescence at 590 nm (red) in HepG2 cell free culture (AID 720684)
How it was run: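 Rose Bengal sodium served as the reference for red signal. Test compounds were dispensed into serum-containing MEM (10% FBS) without cells, and plates were read at 540/590 nm.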

[12] = qHTS assay to test for compound auto fluorescence at 460 nm (blue) in HepG2 cell free culture (AID 720685)
How it was run: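 Cell-free plates of MEM plus 10% FBS received 23 nL compound or DMSO vehicle; blue-channel (405/460 nm) intensity scored against triamterene as reference fluorophore.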

[13] = qHTS assay to test for compound auto fluorescence at 535 nm (green) in HepG2 cell free culture (AID 720686)
[14] = qHTS assay to test for compound auto fluorescence at 460 nm (blue) in HepG2 cells (AID 720687)
How it was run: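 HepG2 cells in MEM with 10% FBS, attached overnight at 37 C, were exposed to compound or DMSO for 1 hr at 37 C, 5% CO2. Blue fluorescence was read at 405/460 nm, with triamterene as reference fluorophore.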

[15] = biological target: Glucocorticoid receptor (Homo sapiens) (UniProt P04150); assay: qHTS assay to identify small molecule agonists of the glucocorticoid receptor (GR) signaling pathway (AID 720691; active means well fitted activation curve with a large enough effect in the signal ratio in the repeat runs, not every such curve was filed as active; the % refers to the signal ratio)
How it was run: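 Agonist-mode qHTS in HeLa cells stably expressing a glucocorticoid-response-element beta-lactamase reporter. Fluorescence intensity read with FRET substrate (2 h, room temperature) after 18 h compound treatment at 37 C.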

[16] = biological target: Glucocorticoid receptor (Homo sapiens) (UniProt P04150); assay: qHTS assay to identify small molecule antagonists of the glucocorticoid receptor (GR) signaling pathway (AID 720692; active means well fitted inhibition curve with a large enough effect in the signal ratio in the repeat runs, not every such curve was filed as active; the % refers to the signal ratio)
How it was run: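 Inhibition of dexamethasone-driven (5 nM final) beta-lactamase expression was measured in GRE-reporter HeLa cells over 18 h at 37C. Fluorescence was read after 2 h with the B/G FRET substrate at room temperature.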

[17] = qHTS assay for small molecule disruptors of the mitochondrial membrane potential - cell viability (AID 720634; calls by dose curve;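 further: human HepG2 liver cancer cells; series mostly up to about 83 µM; nearly all actives have a fitted effect of over 20% in size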)
How it was run: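 Cytotoxicity was quantified from ATP content by CellTiter-Glo luminescence in the same wells as the MMP dye read-out. HepG2 (2,000 cells/well) were plated overnight and exposed to compounds for 1 hr at 37 C.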

[18] = qHTS assay for small molecule disruptors of the mitochondrial membrane potential (AID 720635); further: potency means the concentration at half of the fitted maximal effect
How it was run: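 HepG2 cells exposed to compound 1 hr at 37C, then Mito-MPS dye 30 min. Ratio read of aggregate (540/590 nm) versus monomer (490/535 nm) fluorescence.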

[19] = qHTS assay to test for compound auto fluorescence at 590 nm (red) in HepG2 cells (AID 720674)
How it was run: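 HepG2 cells, 2,000 per well in MEM with 10% FBS, attached overnight at 37 C, then got 23 nL compound or DMSO. After 1 hr at 37 C, 5% CO2, red fluorescence was read at 540/590 nm against Rose Bengal sodium as reference.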

[20] = qHTS assay for small molecules that induce genotoxicity in human embryonic kidney cells expressing luciferase-tagged ATAD5 - cell viability (AID 651634; calls by dose curve; further: nearly all actives have a fitted effect of over 25% in size)
How it was run: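 Cytotoxicity counter-readout: after 15.5 hr compound treatment at 37C, live-cell protease activity in ATAD5-luciferase HEK293T cells measured by CellTiter-Fluor fluorescence, 30 min development at 37C.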

Measured: Potency

Chain of Glucocorticoid receptor (Homo sapiens) (P04150 whole entry, looked up): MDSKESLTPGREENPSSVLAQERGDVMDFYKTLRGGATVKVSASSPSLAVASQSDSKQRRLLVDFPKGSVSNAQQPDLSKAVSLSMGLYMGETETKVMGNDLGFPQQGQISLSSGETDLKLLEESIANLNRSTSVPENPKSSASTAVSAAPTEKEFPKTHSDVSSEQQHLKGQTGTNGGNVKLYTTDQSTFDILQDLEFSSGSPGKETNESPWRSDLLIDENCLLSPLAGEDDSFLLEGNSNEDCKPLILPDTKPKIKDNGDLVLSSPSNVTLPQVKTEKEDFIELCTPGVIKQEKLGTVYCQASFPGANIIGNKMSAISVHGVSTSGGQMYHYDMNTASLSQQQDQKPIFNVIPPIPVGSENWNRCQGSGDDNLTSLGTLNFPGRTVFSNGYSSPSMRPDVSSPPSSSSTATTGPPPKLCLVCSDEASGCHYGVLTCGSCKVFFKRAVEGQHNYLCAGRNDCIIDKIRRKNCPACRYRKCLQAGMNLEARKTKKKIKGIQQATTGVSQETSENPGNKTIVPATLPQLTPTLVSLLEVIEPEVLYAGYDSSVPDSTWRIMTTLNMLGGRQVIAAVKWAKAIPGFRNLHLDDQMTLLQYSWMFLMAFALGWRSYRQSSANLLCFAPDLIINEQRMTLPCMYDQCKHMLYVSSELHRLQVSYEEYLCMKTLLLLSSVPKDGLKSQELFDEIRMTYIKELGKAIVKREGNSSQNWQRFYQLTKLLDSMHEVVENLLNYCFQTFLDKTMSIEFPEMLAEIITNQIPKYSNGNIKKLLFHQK

C[N+]1(C)[C@@H]2CC(OC(=O)[C@H](CO)c3ccccc3)C[C@H]1[C@@H]1O[C@@H]12 (stereo partly specified)
not listed: [17] | [18] | [19] | [20]
inactive: all other assays above

CCCCCCCCCCCCCCCCCCO
not listed: [10] | [15] | [20]
inactive: all other assays above

CC(C)[C@H]1CC[C@@H](C)CC1=O
not listed: [2] | [7] | [10] | [15] | [16] | [18] | [19]
inactive: all other assays above

Clc1cc(Cl)cc(Cl)c1
not listed: [5] | [8] | [20]
inactive: all other assays above

CN1CCN(c2cc3c(nn2)Oc2ccccc2N3C)CC1
not listed: [2] | [5] | [15] | [16] | [20]
inactive: all other assays above

NO
active: [18] 55.5 µM
not listed: [2] | [14] | [15] | [16]
inactive: all other assays above

CCOc1ccc2nc(S(N)(=O)=O)sc2c1
not listed: [1] | [7] | [13] | [14] | [15] | [18]
inactive: all other assays above

COc1ccccc1OCC1CNC(=O)O1 (stereo unspecified)
not listed: [1] | [4] | [15] | [16]
inactive: all other assays above

CC(=O)NC(=O)c1ccccc1O
not listed: [1] | [7] | [15]
inactive: all other assays above

COc1c(N2CCNC(C)C2)c(F)cc2c(=O)c(C(=O)O)cn(C3CC3)c12 (stereo unspecified)
not listed: [1] | [15]
inactive: all other assays above

O=S(=O)(O)c1cc(O)c(O)c(S(=O)(=O)O)c1
not listed: [1] | [7] | [15] | [16] | [18]
inactive: all other assays above

CC(C)(C)c1ccc(-c2ccc(C(C)(C)C)cc2)cc1
not listed: [1] | [18]
inactive: all other assays above

Cc1ccccc1N=C(N)N=C(N)N
not listed: [1] | [16] | [18]
inactive: all other assays above

O=C(O)Cc1csc(-c2ccc(Cl)cc2)n1
not listed: [1] | [4] | [15] | [16] | [19]
inactive: all other assays above

C1CCC2(CCCCO2)OC1
not listed: [1]
inactive: all other assays above

CCO[Si](OCC)(OCC)c1ccccc1
not listed: [1] | [18]
inactive: all other assays above
